# High-throughput results: PubChem BioAssay, Broad Institute
# C diff growth: inhibitors of Clostridium difficile growth. Clostridium difficile clinical isolate growth, OD600, 24 h; stronger effect = lower value. growth activity, negative = inhibition, % at 16 µg/mL (by protocol). 86,000 compounds, 0.25% hits;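 active = mean growth activity at or below -80% and every replicate also at or below -80%; inconclusive = mean at or below -80% but some replicate above -80%; inactive = mean growth activity above -80%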;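 also: 0% = DMSO wells and -100% = levofloxacin 16 µg/mL wells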
# T cruzi growth-1: T. cruzi proliferation inhibition; inhibition, % at 8.34 µM; AID 624255; 77,000 compounds, 5.9% hits; T. cruzi beta-gal in NIH3T3, GalScreen luminescence, 90 h;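 active = mean inhibition above about 93%, with at least 55% of replicates each passing it, limit read from the data, passing the limit was not always enough; inconclusive = only one of those two conditions holds; inactive = neither condition holds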
# Pf Dd2 inh: inhibitors of Plasmodium falciparum Dd2 growth. P. falciparum Dd2 growth, SYBR Green, 72 h; stronger effect = lower value. activity change, % at 10 µM. 94,000 compounds, 2.3% hits. AID 1159554; in the data active = activity change below about -80%; inconclusive = no clear call, values can overlap the other calls
# T cruzi growth-2: inhibitors of T. cruzi proliferation; shares compounds with T cruzi growth-1; T. cruzi beta-gal in NIH3T3, GalScreen luminescence, 90 h; inhibition, % at 8.35 µM; 5,600 compounds, 72% hits; AID 651739;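 active = mean replicate inhibition above about 95% and at least 55% of replicates individually reaching it, limit read from the data; inconclusive = only one of the two criteria is met; inactive = neither criterion is met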
# T cruzi growth-3: inhibitors of T. cruzi proliferation; 5,600 compounds, 21% hits; shares compounds with T cruzi growth-1; T. cruzi beta-gal in NIH3T3, GalScreen luminescence, 90 h; inhibition, % at 2.09 µM; AID 651740;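 active = mean inhibition above about 95%, with at least 55% of replicates also reaching it, limit read from the data; inconclusive = meets just one of the two conditions; inactive = meets neither condition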;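 also: plate controls were neutral control median for no effect and positive control median for full effect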
# 3T3 cytotox: kills mouse NIH/3T3 fibroblasts; shares compounds with T cruzi growth-1; NIH/3T3 viability, CellTiter-Glo ATP luminescence, 90 h; cytotoxicity (signal decrease), % at 8.35 µM; 5,600 compounds, 14% hits; AID 651742;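 active = mean signal decrease across replicates above about 35% based on untreated-well scatter, with enough replicates individually passing, limit read from the data; inconclusive = no rule stated though some were filed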;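 also: 0% = median of neutral control wells and 100% = median of positive control wells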
# NIH3T3 tox 2: cytotoxicity in mouse NIH/3T3 fibroblasts. NIH/3T3 viability, CellTiter-Glo ATP luminescence, 90 h. shares compounds with T cruzi growth-1. 5,600 compounds, 56% hits. inhibition, % at 24.9 µM;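 active = mean loss of cell viability signal at or above a set limit, and enough replicates individually reaching it; inconclusive = meets only the mean limit or only the replicate share; inactive = meets neither condition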;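 also: 0% = median of neutral control wells and 100% = median of positive control wells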
# An asterisk follows results filed as active; ? = inconclusive; . = no result shown; ! = not confirmed by another sample. Shown are actives, neighbours in structure and some others; about 6.7% of the full set was active somewhere.
SMILES,C diff growth,T cruzi growth-1,Pf Dd2 inh,T cruzi growth-2,T cruzi growth-3,3T3 cytotox,NIH3T3 tox 2
O=C(NCc1ccc(F)cc1)[C@@H]1[C@@H](CO)[C@@H]2Cn3c(cccc3=O)[C@H]1N2Cc1cccnc1,-2,100*,6,21,-8,17,-2
COc1ccc(S(=O)(=O)N(C)C[C@@H]2Oc3cc(C#CC4CCCC4)ccc3S(=O)(=O)N([C@H](C)CO)C[C@@H]2C)cc1,12,73,-47,.,.,.,.
COc1cccc(-c2ccc([C@H]3[C@@H](CO)N4CCCCN(CC5CCOCC5)C[C@H]34)cc2)c1,-9,107*,-26,107*,70,8,97*
C[C@H]1CN([C@@H](C)CO)S(=O)(=O)c2ccc(Br)cc2O[C@@H]1CN(C)Cc1ccccc1,4,97*!,4,100*,92,?,107*
CCC(=O)N1[C@@H](CO)[C@@H](c2ccc(-c3ccc(F)cc3)cc2)C12CN(C(C)=O)C2,-10,.,-22,.,.,.,.
C[C@H](CO)N1C[C@H](C)[C@@H](CN(C)C)Oc2cc(C#CC3(O)CCCC3)ccc2S1(=O)=O,-4,6,23,.,.,.,.
CO[C@H]1CN(C)C(=O)c2cc(NC(=O)C3CC3)ccc2OC[C@H](C)N(C(=O)CN(C)C)C[C@@H]1C,-14,4,14,.,.,.,.
COc1ccc2c3c([nH]c2c1)[C@H](CO)N(C(=O)C1CC1)CC31CCN(C)CC1,18,.,21,.,.,.,.
CCCC#Cc1ccc2c(c1)O[C@@H](CN(C)Cc1ccncc1)[C@@H](C)CN([C@H](C)CO)S2(=O)=O,6,114*,-27,105*,90,32,-2
CCNC(=O)C[C@H]1C=C[C@@H](NC(=O)C2CC2)[C@@H](CO)O1,3,.,12,.,.,.,.
COCC#Cc1cnc2c(c1)C(=O)N([C@H](C)CO)C[C@H](C)[C@@H](CN(C)C(=O)Cc1cccnc1)O2,1,.,30,.,.,.,.
O=C(C[C@H]1C=C[C@@H](NC(=O)C2CC2)[C@@H](CO)O1)Nc1ccccc1,1,-13,9,.,.,.,.
Cc1ccc(-c2ccc3c(c2)O[C@@H](CN(C)Cc2cccnc2)[C@H](C)CN([C@@H](C)CO)S3(=O)=O)cc1,-14,117*,-81*,98*,96*,51*,100*
COc1ccc(OC(=O)N(C)C[C@H]2OCc3cn(nn3)CCCC(=O)N([C@@H](C)CO)C[C@H]2C)cc1,1,-28,0,.,.,.,.
O=C(C[C@H]1CC[C@H](NC(=O)CC2CC2)[C@@H](CO)O1)NCc1ccccc1,0,.,12,.,.,.,.
O=S(=O)(NC[C@@H]1CC[C@H]2[C@H](CN2Cc2cccc(-c3ccccn3)c2)O1)c1ccccc1,-1,.,18,.,.,.,.
C[C@H]1CCCCO[C@@H](CN(C)CC2CCCCC2)[C@@H](C)CN([C@@H](C)CO)C(=O)c2cc(NC(=O)Nc3ccc(F)cc3)ccc2O1,0,125*,-85*,101*,120*,60*,103*
COc1ccccc1NC(=O)N(C)C[C@@H]1Oc2ncc(C#CCC(C)C)cc2C(=O)N([C@@H](C)CO)C[C@H]1C,-4,104*,-69,106*,63,-5,3
CO[C@@H]1CN(C)C(=O)c2cc(NC(=O)C3CC3)ccc2OC[C@@H](C)N(Cc2cccc(F)c2)C[C@@H]1C,.,63,-59,.,.,.,.
CNC[C@@H]1OCCCC[C@@H](C)Oc2ccc(NC(=O)c3ccccc3)cc2C(=O)N([C@H](C)CO)C[C@@H]1C,5,84,1,.,.,.,.
O=C(C[C@@H]1C=C[C@H](NC(=O)C2CC2)[C@H](CO)O1)NCCCN1CCOCC1,2,.,-21,.,.,.,.
CCCNC(=O)N(C)C[C@@H]1Oc2ncc(-c3ccncc3)cc2C(=O)N([C@H](C)CO)C[C@H]1C,4,17,21,.,.,.,.
O=C(C1CCC1)N1C[C@@H]2N[C@H](C1)C2c1ccc(/C=C/c2ccccc2)cc1 (stereo partly specified),61,.,-77,.,.,.,.
Cc1ccc(S(=O)(=O)NCC[C@H]2CC[C@H](NC(=O)c3cnccn3)[C@@H](CO)O2)cc1,.,87,-9,.,.,.,.
CN(C)Cc1cn(CC[C@H]2CC[C@H](NS(=O)(=O)c3ccc(-c4ccccc4)cc3)[C@H](CO)O2)nn1,.,-405,10,.,.,.,.
SMILES,C diff growth,T cruzi growth-1,Pf Dd2 inh,T cruzi growth-2,T cruzi growth-3,3T3 cytotox,NIH3T3 tox 2
C[C@@H]1CN([C@@H](C)CO)C(=O)c2cccc(NC(=O)CCCCCC(=O)Nc3ccccc3N)c2O[C@H]1CN(C)Cc1ccncc1,-2,.,-40,.,.,.,.
C[C@H]1CN([C@@H](C)CO)C(=O)CCCn2cc(nn2)CO[C@H]1CN(C)S(=O)(=O)c1ccc(-c2ccccc2)cc1,.,-27,-17,.,.,.,.
COc1ccc(NC(=O)N2CCCCN3[C@H](CO)[C@@H](c4ccc(C#CCC(C)C)cc4)[C@@H]3C2)cc1,-2,105*,-69,106*,56,39*,104*
Cc1noc(C)c1S(=O)(=O)Nc1ccc2c(c1)CC(=O)N([C@@H](C)CO)C[C@H](C)[C@H](CN(C)Cc1ccncc1)O2,-4,-40,27,.,.,.,.
C[C@@H]1CCCCO[C@H](CN(C)S(C)(=O)=O)[C@H](C)CN([C@@H](C)CO)C(=O)c2cc(NC(=O)CCC(F)(F)F)ccc2O1,2,27,19,.,.,.,.
COc1ccccc1S(=O)(=O)N(C)C[C@H]1Oc2cc(C#CCC(C)C)ccc2S(=O)(=O)N([C@@H](C)CO)C[C@H]1C,4,113*,-67,95*,108*,13,81*
CC(=O)N[C@H]1CC[C@@H](CCNC(=O)Nc2ccc(C(F)(F)F)cc2)O[C@@H]1CO,-77,16,11,.,.,.,.
O=C(C1CC1)N1CCCCN2[C@H](CO)[C@H](c3ccc(C#CC4CC4)cc3)[C@H]2C1,-7,82,-2,.,.,.,.
Cc1noc(C)c1NC(=O)Nc1ccc2c(c1)C(=O)N(C)[C@@H]1CC[C@H](CC(=O)N[C@H]3CCN(Cc4ccccc4)C3)O[C@H]1CO2,15,104*,9,?,2,1,-4
O=C(Nc1ccc(Cl)c(Cl)c1)N[C@H]1CC[C@H](CCn2cc(C3CC3)nn2)O[C@H]1CO,-2,.,-68,.,.,.,.
